# Source: PubChem BioAssay
# The source made the active and inactive calls.
# Legend:
# [1] = compounds binding Alexa647 anti-His antibody – biochemical, small-molecule microarray, 635 nm fluorescence, artefact control for SMM control protein annotation, primary screen (AID 1128); settings: higher = more signal;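 note: score merges feature fluorescence with signal-to-noise for each printed compound spot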
# [2] = test system: Human papillomavirus type 1a E7 protein (residues 1-88); assay: HPV1a E7 small-molecule binders, primary screen, biochemical, small-molecule microarray, residues 1-88, 635 nm (AID 1129); settings: small-molecule microarray binding, fluorescence 635 nm; higher = more signal
# [3] = biological target: Focal adhesion kinase 1 (Homo sapiens) (UniProt Q05397); assay: PTK2 protein binding on printed compound slides – biochemical, small-molecule microarray, 635/667 nm fluorescence, BSA, DTT, primary screen (AID 1130); settings: 635 nm fluorescence, higher = more signal;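 note: composite of spot emission at 667 nm and signal to noise over triplicate slides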
# Chain of Focal adhesion kinase 1 (Homo sapiens) (Q05397 whole entry, looked up): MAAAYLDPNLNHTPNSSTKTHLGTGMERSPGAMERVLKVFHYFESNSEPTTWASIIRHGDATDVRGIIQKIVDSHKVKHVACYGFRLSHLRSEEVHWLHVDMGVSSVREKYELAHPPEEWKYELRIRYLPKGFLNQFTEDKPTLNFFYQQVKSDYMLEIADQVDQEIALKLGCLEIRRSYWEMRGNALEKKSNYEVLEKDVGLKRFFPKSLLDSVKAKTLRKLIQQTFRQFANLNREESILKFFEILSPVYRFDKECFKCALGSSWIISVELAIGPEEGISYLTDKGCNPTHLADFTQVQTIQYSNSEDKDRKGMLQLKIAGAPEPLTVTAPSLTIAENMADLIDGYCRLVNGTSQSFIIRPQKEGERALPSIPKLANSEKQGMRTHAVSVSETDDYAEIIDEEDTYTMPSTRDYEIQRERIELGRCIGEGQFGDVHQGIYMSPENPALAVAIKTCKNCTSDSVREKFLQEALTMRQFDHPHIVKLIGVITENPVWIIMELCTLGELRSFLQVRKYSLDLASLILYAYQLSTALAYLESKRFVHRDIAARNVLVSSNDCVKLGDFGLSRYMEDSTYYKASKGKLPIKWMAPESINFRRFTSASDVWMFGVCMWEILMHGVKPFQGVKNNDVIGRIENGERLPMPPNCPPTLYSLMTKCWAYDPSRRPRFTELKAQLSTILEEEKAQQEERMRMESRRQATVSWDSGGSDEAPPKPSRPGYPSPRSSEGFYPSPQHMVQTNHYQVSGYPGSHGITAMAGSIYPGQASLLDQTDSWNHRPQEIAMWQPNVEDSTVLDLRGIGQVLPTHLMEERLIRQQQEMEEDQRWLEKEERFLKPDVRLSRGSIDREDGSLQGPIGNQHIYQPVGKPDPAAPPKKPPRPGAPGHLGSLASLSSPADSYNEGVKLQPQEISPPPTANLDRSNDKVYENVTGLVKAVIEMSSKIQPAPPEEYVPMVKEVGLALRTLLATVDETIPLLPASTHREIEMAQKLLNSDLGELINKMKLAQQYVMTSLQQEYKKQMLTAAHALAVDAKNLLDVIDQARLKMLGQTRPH
# [4] = test system: Fibrinogen (Alexa647-labelled); assay: Alexa647-fibrinogen binding to printed small molecules – biochemical, small-molecule microarray, 635/667 nm fluorescence, artefact control for SMM control-protein annotation, profiling panel (AID 1131); settings: fibrinogen-A647 binding fluorescence, higher = more signal;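 note: z-score merges 667 nm fluorescence with per-spot signal-to-noise over triplicate slides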
# [5] = biological target: Follistatin (Homo sapiens) (UniProt P19883); assay: FST protein binding to printed compounds – biochemical, small-molecule microarray, 635/667 nm fluorescence, primary screen (AID 1132); settings: 635 nm fluorescence, higher = more signal
# Chain of Follistatin (Homo sapiens) (P19883 whole entry, looked up): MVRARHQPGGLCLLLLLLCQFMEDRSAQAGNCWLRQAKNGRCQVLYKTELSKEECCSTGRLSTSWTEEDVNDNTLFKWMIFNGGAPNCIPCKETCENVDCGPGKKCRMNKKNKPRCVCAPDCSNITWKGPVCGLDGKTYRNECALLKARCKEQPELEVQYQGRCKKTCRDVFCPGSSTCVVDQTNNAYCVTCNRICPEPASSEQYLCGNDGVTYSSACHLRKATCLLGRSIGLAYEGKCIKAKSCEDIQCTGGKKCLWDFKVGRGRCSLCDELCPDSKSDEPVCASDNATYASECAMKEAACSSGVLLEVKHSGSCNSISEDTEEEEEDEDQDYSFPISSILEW
# [6] = biological target: Fibroblast growth factor 2 (Homo sapiens) (UniProt P09038); assay: basic fibroblast growth factor binding to printed compounds – biochemical, small-molecule microarray, 635/667 nm fluorescence, primary screen (AID 1133); settings: FGF2, fluorescence 635/667, higher = more signal
# Chain of Fibroblast growth factor 2 (Homo sapiens) (P09038 whole entry, looked up): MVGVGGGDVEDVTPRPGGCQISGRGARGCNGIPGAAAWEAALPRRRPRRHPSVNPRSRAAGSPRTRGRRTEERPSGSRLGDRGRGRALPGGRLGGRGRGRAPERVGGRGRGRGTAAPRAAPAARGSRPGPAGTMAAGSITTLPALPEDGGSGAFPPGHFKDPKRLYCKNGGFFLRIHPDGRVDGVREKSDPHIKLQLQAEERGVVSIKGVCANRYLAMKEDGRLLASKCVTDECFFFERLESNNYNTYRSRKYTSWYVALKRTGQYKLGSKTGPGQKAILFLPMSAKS
# [7] = JC-1 mitochondrial potential readout, lung cancer cells – cell-based, A549, JC-1 fluorescence, basal, 24 h, 100 nL, profiling panel (AID 1138); settings: higher = more signal;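 note: A549 lung adenocarcinoma cells under basal conditions with no added stimulus; test concentration not given here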
# Lefty1 = Lefty1 protein binding to printed compounds – biochemical, small-molecule microarray, 635/667 nm fluorescence, primary screen (AID 1139); settings: fluorescence 635/667, higher = more signal
# [8] = test system: wheat germ agglutinin (Triticum aestivum), Alexa647-labelled; assay: Alexa647-WGA lectin binding to printed small molecules – biochemical, small-molecule microarray, 635/667 nm fluorescence, artefact control for SMM control-protein annotation, profiling panel (AID 1140); settings: WGA-A647 binding, 635 nm fluorescence, higher = more signal;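 note: score merges 667 nm feature emission with signal to noise over triplicate slides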
# [9] = biological target: Luciferin 4-monooxygenase (Photinus pyralis) (UniProt P08659); assay: inhibition of purified Photinus pyralis luciferase – biochemical, luminescence, purified enzyme, 2006 set, primary screen (AID 1141); settings: purified firefly luciferase, SteadyGlo luminescence, 30 min; higher = more signal, called active from +8 up or from −8 down;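 note: cell-free assay with purified firefly luciferase at 100 ng per well in PBS; test concentration not given here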
# Chain of Luciferin 4-monooxygenase (Photinus pyralis) (P08659 whole entry, looked up): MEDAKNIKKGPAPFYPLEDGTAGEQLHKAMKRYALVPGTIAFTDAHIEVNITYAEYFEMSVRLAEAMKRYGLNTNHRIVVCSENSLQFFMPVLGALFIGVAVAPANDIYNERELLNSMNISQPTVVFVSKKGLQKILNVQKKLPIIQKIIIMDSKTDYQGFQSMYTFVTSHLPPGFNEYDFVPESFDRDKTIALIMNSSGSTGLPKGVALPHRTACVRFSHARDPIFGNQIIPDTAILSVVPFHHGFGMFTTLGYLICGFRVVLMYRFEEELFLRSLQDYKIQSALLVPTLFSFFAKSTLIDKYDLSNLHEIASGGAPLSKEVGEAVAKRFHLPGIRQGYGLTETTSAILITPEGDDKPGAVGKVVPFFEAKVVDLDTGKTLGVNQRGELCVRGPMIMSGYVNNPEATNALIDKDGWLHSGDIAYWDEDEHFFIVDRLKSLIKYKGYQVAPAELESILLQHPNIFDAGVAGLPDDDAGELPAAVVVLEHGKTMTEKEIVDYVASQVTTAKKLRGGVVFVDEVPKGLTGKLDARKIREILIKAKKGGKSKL
SMILES,composite z-score [1],composite z-score [2],composite z-score [3],composite z-score [4],composite z-score [5],composite z-score [6],z-score [7],composite z-score (Lefty1),composite z-score [8],z-score [9]
NCCCC[C@@H]1NC(=O)[C@H]2C[C@@H](C(=O)NCc3ccc(F)cc3)[C@@H](c3cccc(OCCO)c3)N2C1=O,2.48,1.23,0.0858,0.763,1.32,1.62,-1.7,1.56,0.231,-0.434 (inactive)
C[N+](C)(C)CCCCCCNC(=O)[C@H]1C[C@H]2C(=O)NCC(=O)N2[C@H]1c1cccc(OCCO)c1,3.03,0.283,-0.27,0.0104,1.13,1.63,-0.883,1.6,0.273,-0.0987 (inactive)
COC(=O)[C@@]1(Cc2ccc(F)cc2)[C@H]2c3cc(C(=O)N4CCCC4)n(CCO)c3C[C@H]2CN1C(=O)c1ccccc1,0.896,1.05,1.51,-2.15,-0.212,-0.862,1.44,-0.0322,0.0962,1.74 (inactive)
CC(C)=CCN(C(=O)C#Cc1ccccc1)[C@H](CO)c1ccccc1,0.326,0.419,-0.0317,0.237,0.653,0.766,-0.842,0.743,0.146,0.265 (inactive)
C=CCC(OC(C)=O)[C@@H]1[C@@H](N(Cc2ccc(-c3cccc(C(F)(F)F)c3)o2)C(=O)Cc2ccc(OC)cc2)c2cc(OCCCO)ccc2N1C(=O)c1ccc2ccccc2n1 (stereo not given in full),0.292,-1.64,-0.236,-0.665,0.767,-0.149,-0.448,0.0089,0.113,0.471 (inactive)
CC(C)CNC(=O)[C@@H]1c2ccccc2C(=O)N(C2Cc3ccccc3C2)[C@H]1c1ccc(CO)cc1,0.245,0.516,-0.587,0.182,0.348,0.579,3.56,-0.499,-0.19,-0.843 (inactive)
CC(=O)NCCCC[C@@H]1NC(=O)[C@@H]2C[C@H](C(=O)NCCCCCC[N+](C)(C)C)[C@H](c3ccc(O)cc3)N2C1=O,3.45,0.377,-0.153,0.333,1.41,1.56,-0.856,0.907,0.78,0.32 (inactive)
CO[C@H]1O[C@H](CO)[C@@H](OC(=O)Nc2ccc(C(F)(F)F)cc2)[C@H](OC(=O)Nc2ccccc2-c2ccccc2)[C@@H]1OC(=O)Nc1ccccc1-c1ccccc1,2.01,1.1,0.799,0.911,1.3,0.697,0.284,1.08,1.04,0.798 (inactive)
COCCOC(=O)N1C(=O)[C@@]2(c3cc(C#CCCO)ccc31)[C@H](c1ccccc1OCCO)N1[C@H](c3ccccc3)[C@H](c3ccccc3)OC(=O)[C@H]1[C@@H]2C(=O)N1CCc2cc(OC)c(OC)cc2C1,1.86,1.22,0.405,0.869,1.14,1.25,-0.0868,0.786,0.546,-1.26 (inactive)
COC(=O)[C@@]1(Cc2ccccc2)[C@@H]2[C@@H](CC(=O)[C@H]2CC(=O)C(=O)N(C)C)CN1C(=O)c1ccccc1,1.33,0.577,0.434,0.601,-0.155,-0.112,1.19,-0.575,0.0553,0.558 (inactive)
Cc1ccc(S[C@]2(C(=O)NCCN3CCOCC3)CC(=O)N(C3CCCCC3)[C@@H]2c2ccc(CO)cc2I)cc1,0.893,1.2,1.14,0.926,0.972,0.236,1.23,1.21,0.977,0.827 (inactive)
C[N+](C)(C)CCCC[C@@H]1NC(=O)[C@H]2C[C@@H](C(=O)NCCCCCNC(=O)CS)[C@@H](c3ccc(O)cc3)N2C1=O,2.82,0.785,0.336,0.9,1.07,0.826,0.455,0.349,0.215,-1.2 (inactive)
COC(=O)[C@H](Cc1ccc(O)cc1)N1CC2=CCCC=C[C@@H]2[C@H]1[C@H](O)Cc1ccccc1,0.0409,-0.24,-0.0148,0.92,0.359,0.348,-0.934,0.58,0.216,-1.63 (inactive)
Cc1c(-c2ccc(-c3ccc(Cl)c(Cl)c3)o2)nc(-c2ccccc2)c2c1CO[Si]2(C(C)C)C(C)C,0.466,0.168,-0.0127,0.407,-0.161,-0.255,-0.777,0.351,0.284,-0.056 (inactive)
C=CCC(OC(C)=O)[C@@H]1[C@@H](N(Cc2cc3ccccc3o2)C(=O)c2cccc3ccccc23)c2cc(OCCCO)ccc2N1C(=O)c1ccc2ccccc2c1 (stereo not given in full),-0.0596,-0.566,0.11,-0.262,0.65,0.133,-0.0697,0.203,-0.0449,0.131 (inactive)
COCC(=C=CC[C@@H](O)c1cccc(OCCO)c1)C[C@@H](O)COCc1ccccc1,0.934,1.09,0.112,-0.272,0.941,-0.237,0.806,-0.058,1.34,-2.33 (inactive)
